Z-score data for eight compounds are collected here from PubChem BioAssay.

Structures are written as SMILES. Activity calls are given as the source filed them.

Assay [1] in a line: A549 cell viability effects, profiling panel, calcein-AM fluorescence, 48 h, basal (AID 1162). The settings on record: higher = more signal.
Assay [2] is described as follows: adipocyte viability effects, profiling panel, cell-based, 3T3-L1 adipocytes, calcein-AM fluorescence, 48 h, basal (AID 1163). The settings on record: 3T3-L1 adipocytes viability, higher = more signal.
Assay [3] is described as follows: HepG2 cell viability effects, profiling panel, calcein-AM fluorescence, 48 h, basal (AID 1164). Particulars: higher = more signal.
Assay [4] is described as follows: MM1S cell viability effects, profiling panel, calcein-AM fluorescence, 48 h, basal (AID 1165).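 Further: viability of MM1S multiple myeloma cells under basal unstimulated conditions.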 Particulars: higher = more signal.
Assay [5] is described as follows: basal RPMI8226 viability, no added stimulus, profiling panel, cell-based, calcein-AM fluorescence, 48 h, PK04 Diversity Set (AID 1166).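 Further: cells grown under basal conditions without added stimulus.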 Particulars: RPMI8226 myeloma viability, higher = more signal.
Assay [6] is described as follows: basal HepG2 mitochondrial membrane potential changes, profiling panel, cell-based, JC-1 fluorescence, 24 h, 100 nL compound (AID 1167). Particulars: higher = more signal.
Assay [7] can be described thus: basal 3T3-L1 adipocyte mitochondrial potential changes, profiling panel, cell-based, JC-1 fluorescence, 3T3-L1 adipocytes, 24 h, 100 nL compound (AID 1168). The settings on record: JC-1 mitochondrial fluorescence, higher = more signal, called active from +8 up or from −8 down.
Assay [8] is described as follows: basal RPMI8226 mitochondrial membrane potential changes, profiling panel, cell-based, JC-1 fluorescence, 24 h, 100 nL compound (AID 1169). Particulars: RPMI8226 myeloma, JC-1 mitochondrial potential fluorescence, higher = more signal.
A short description of assay [9]: basal MM1S mitochondrial membrane potential changes, profiling panel, cell-based, JC-1 fluorescence, 24 h, 100 nL compound (AID 1170). The settings on record: higher = more signal.
A short description of assay [10]: A549 lung cancer cell viability effects, profiling panel, resazurin fluorescence, 24 h, PK04 Diversity Set (AID 1171). The settings on record: higher = more signal, called active from +8 up or from −8 down. (Alamar Blue is a resazurin reagent that responds to reducing activity.)
Further: test concentration not given here.

Take `Cc1cc(C)c(C(O)C2C=CC3C(=O)NC(=O)C3N2Nc2ccc(Cl)cc2Cl)c(C)c1` (stereo not given): the z-score in assay [1] is -2.15; in assay [2], -0.22; in assay [3], -1.68; in assay [4] it was -3.52; in assay [5], -3.03; in [6], -2.65. In addition, the z-score in assay [7] is -0.143 (inactive); in [8] it was -1.02; in assay [9], -0.44; in [10] it was -1.59 (inactive).

Regarding `CC(CO)N1C(=O)[C@@H]2[C@H]3C(=O)OCC=C[C@H]3OC23C=CCN(Cc2ccccc2)C(=O)[C@@H]13` (stereo not given in full), the z-score was -0.0849 in [1]; 0.847 in assay [2]; -1.35 in [3]; 1.17 in assay [4]; 0.0239 in assay [5]; -0.378 in assay [6]. For the same compound, the z-score in assay [7] was 0.508 (inactive); in [8], -0.0286; in assay [9] it was 0.491; in assay [10], 0.881 (inactive).

On to `NCCCCCNC(=O)[C@@H]1C[C@@H]2C(=O)NCC(=O)N2[C@@H]1c1cccc(OCCO)c1`, for which the z-score in [1] is -0.507; in [2] it was 1.11; in assay [3], -0.531; in [4] it was -0.686; in assay [5], -0.947; in [6] it was 1.5. The z-score in assay [7] is -0.298 (inactive); in assay [8] it was 0.00435; in [9] it was 0.53; in assay [10], -0.505 (inactive).

`CC(C)C(=C=CC[C@H](O)c1ccc(OCCO)cc1)C[C@H](O)c1ccccn1`: the z-score was 1.84 in assay [1]; -0.245 in assay [2]; 1.34 in [3]; -1.86 in [4]; -0.121 in assay [5]; 0.421 in [6]. Further, the z-score in assay [7] was -0.0235 (inactive); in [8], -0.479; in assay [9] it was -0.5; in assay [10] it was 1.15 (inactive).

Consider `C[C@@H]1NC(=O)[C@@]23C(=O)N[C@@H](Cc4ccccc4)C2[C@H](C)[C@@]2(C)O[C@H]2C3/C=C/C/C=C\CNC(=O)[C@@H]2CCCN2C1=O` (stereo not given in full), for which the z-score in assay [1] was -0.143; in [2], 0.389; in assay [3], -0.0552; in assay [4], 0.37; in [5] it was -0.0448; in assay [6], -0.175. In addition, the z-score is 1.19 (inactive) in assay [7], 0.632 in [8], -0.0219 in assay [9] and 0.247 (inactive) in [10].

As for `Cc1cc(C)cc(N2C(=O)CSC2c2cccc([N+](=O)[O-])c2)c1` (stereo not given), the z-score in assay [1] was 0.377; in assay [2], -0.28; in assay [3], 0.0887; in assay [4] it was 1.22; in [5], 0.699; in assay [6], 1.43. Also, the z-score is 0.786 (inactive) in [7], -0.445 in [8], -0.541 in assay [9] and -0.661 (inactive) in assay [10].

For `COCCOC(=O)N1C(=O)[C@@]2(c3cc(C#Cc4ccc(OC)cc4)ccc31)[C@H](C(=O)Nc1nc3ccccc3s1)[C@H]1C(=O)O[C@H](c3ccccc3)[C@H](c3ccccc3)N1[C@@H]2c1ccc(O)cc1`, the z-score in assay [1] was 0.373; in assay [2], 1.31; in [3], -0.375; in assay [4], -1.18; in assay [5] it was -1; in assay [6] it was -2.78. The z-score in assay [7] is 1.1 (inactive); in assay [8] it was -0.544; in assay [9], -0.766; in [10], 0.0344 (inactive).

`C[N+](C)(C)CCCCCCNC(=O)[C@H]1C[C@H]2C(=O)NCC(=O)N2[C@H]1c1ccc(O)cc1`: the z-score in assay [1] is -0.93; in assay [2] it was -0.313; in [3], -0.799; in assay [4], -1.17; in assay [5], -0.121; in assay [6], -1.71. The z-score in assay [7] was -0.159 (inactive); in assay [8] it was 0.0729; in [9] it was -0.235; in assay [10], 0.14 (inactive).
